aSyn yeast inh: rescues yeast growth from alpha-synuclein toxicity; Yeast expressing alpha-synuclein, growth rescue, BacTiter-Glo, 24 h; Potency, µM (doses to about 46.1 µM), hits mostly activators; 0.14% of 370,000 active; AID 652106; further: nearly all actives have a fitted effect of over 65% in size
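Rescue of yeast growth: cells expressing toxic alpha-synuclein, induced in galactose at OD600 0.02, incubated with compound 24 h at 30 C. ATP luminescence quantified growth; inhibitors of toxicity appear as activators.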
Abeta rescue: A-beta toxicity reversal in yeast; Potency, µM (doses to about 46.1 µM), actives largely listed as activators; 0.063% of 410,000 active; yeast expressing A-beta42, growth rescue, OD600, 48 h; response scale: 0% DMSO, 100% iron-clioquinol control; AID 1347071; further: nearly all actives have a fitted effect of over 55% in size
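Yeast A-beta toxicity model in growth medium with pinned compounds, 48 h at 30 C; growth read as absorbance at 600 nm. Normalized to FeCl3/clioquinol equimolar mix (positive) and DMSO (negative).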
TDP43 rescue: TDP-43 toxicity inhibition in yeast; TDP-43 expressing yeast growth rescue, BacTiter-Glo, 24 h; Potency, µM (doses to about 46.1 µM), most hits filed as activators; 1.8% of 410,000 active; AID 652104; further: nearly all actives have a fitted effect of over 50% in size
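Growth rescue of TDP-43-toxic yeast measured as ATP luminescence (BacTiter-Glo). Cells grown to mid-log in raffinose, induced in galactose at OD600=0.02, exposed to compound 24 hr at 30 deg C.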
FUS suppressor: rescues growth of FUS-expressing yeast | Potency, µM (highest dose often 76.6 µM), actives largely listed as activators | 0.24% of 390,000 active | S. cerevisiae FUS-expressing, growth rescue, OD600, 24 h | AID 1347120; further: nearly all actives have a fitted effect of over 55% in size
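FUS-expressing yeast, raffinose-pregrown, induced in 2% galactose minimal medium at OD 0.005; compounds in a dilution series, 24hr at 30C. Growth restoration read as absorbance at 600 nm. CP55940 positive control, DMSO negative.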
TSG101-PTAP inh: blocks PTAP/TSG101 interaction to inhibit HIV-1 budding | Fluorescence polarization, FITC-PTAP peptide / Tsg101 binding | 340,000 tested, under 10 active | Potency, µM (doses to about 115 µM), most hits filed as inhibitors | Q99816 | AID 493005; active means well fitted inhibition curve with a large enough effect in the main read-out, with a control signal flat, not every such curve was filed as active; inconclusive means small, poorly fitted or top-dose-only effect, or effect the other way, or a change in a side signal; inactive means no such curve, though single readings can be large or run the other way
Target sequence (Q99816 whole entry, looked up): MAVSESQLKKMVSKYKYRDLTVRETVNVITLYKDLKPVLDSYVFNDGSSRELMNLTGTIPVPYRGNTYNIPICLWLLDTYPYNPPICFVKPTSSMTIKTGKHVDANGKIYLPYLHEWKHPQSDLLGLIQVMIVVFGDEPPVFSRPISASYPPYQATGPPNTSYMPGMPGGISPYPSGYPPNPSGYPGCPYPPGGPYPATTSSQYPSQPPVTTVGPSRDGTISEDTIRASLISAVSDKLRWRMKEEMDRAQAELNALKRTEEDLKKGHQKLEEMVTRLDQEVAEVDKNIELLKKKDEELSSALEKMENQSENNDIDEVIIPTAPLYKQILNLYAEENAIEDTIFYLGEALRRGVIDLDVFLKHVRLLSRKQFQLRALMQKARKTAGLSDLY
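Fluorescence polarization binding of Tsg101 binding domain (10 uM final) to FITC-labeled PTAP peptide (50 nM final) in HEPES pH 7.5 buffer with NaCl, Tween 20, EDTA, TCEP. Compounds added before peptide; binding 20 min at RT.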
Hits are given with their value; i = inactive; ? = inconclusive; nt = no result shown; ! = a repeat was not active; [ ] = remark or other dose. Sampled rows, rich in hits. Any-hit rate of the full collection: about 2.1%. Unless noted, the call rests on the fitted dose curve; in most records, active means well fitted curve in the direction sought with a large enough effect; inconclusive means small, poorly fitted or top-dose-only effect, or another doubt; inactive means no such curve, though single readings can be large; an effect the other way counts as inactive or inconclusive.

SMILES	aSyn yeast inh	Abeta rescue	TDP43 rescue	FUS suppressor	TSG101-PTAP inh
Cc1cccc(NC(=O)c2cnn(-c3ccccc3)c2C)c1C	i	i	i	i	i
Cc1ccccc1CNC(=O)c1ccc2nc(C(C)C)oc2c1	nt	i	?	i	nt
Brc1ccc(-c2nc(-c3ccncc3)no2)o1	i	i	13µM	i	i
CC1CC(C)CN(S(=O)(=O)c2ccc(NC(=O)CN3C(=O)NC(C)(c4ccccc4)C3=O)cc2)C1 (configuration not stated)	i	i	i	nt	nt
CC(=O)c1c(C)nc2ccccc2c1N	i	i	i	i	i
C(=C/c1nccc2c1[nH]c1ccccc12)/c1ccc2c(c1)OCO2	i	i	10µM	i	i
Cc1ccccc1NS(=O)(=O)c1ccc2[nH]c3c(c2c1)CCCCC3	?	i	?	35µM	nt
Clc1ccccc1-c1nn2c(-c3ccncc3)nnc2s1	i	i	i	i	i
CCOC(=O)N1CCC2(CC1)OC(=O)C(C)=C2C(=O)NCc1cccc(F)c1	nt	i	i	i	nt
CCCSc1nc2c(c(=O)n1CC)SC(C)C2 (configuration not stated)	i	i	22.4µM	i	i
CCCCOC(=O)n1c(=O)oc2ccccc21	i	i[9.22 µM]	i	i	i
N#CC1=C(Nc2ccccc2Cl)SC2(CCCC2)NC1=O	?	?	i	i	nt
N#Cc1ccc(-c2c(-c3ccccc3)ncc3cc(F)ccc23)cc1	i	i	16µM	i	i
CCCC1CCC2(CC1)CCC2OC(=S)NCc1cccc(F)c1 (configuration not stated)	nt	nt	nt	i	nt
COc1ccc(-c2noc(N3CCC(C(=O)N4CCN(c5ccccc5OC)CC4)CC3)n2)cc1	nt	i	28.2µM	?	nt
O=S1OC(c2ccccc2)c2cc(Cl)ccc21 (configuration not stated)	i	i	12.6µM	i	i
CCOC(=O)[C@@]12CCC3=C1N(CCC3)C(=O)[C@H](CC(=O)NCc1ccc(OC)c(OC)c1)C2	nt	nt	nt	i	nt
O=C(NC(=S)Nc1ccccc1N1CCCCC1)c1ccc(F)cc1Cl	i	i	i	nt	nt
O=C(Nc1ccc([N+](=O)[O-])cc1)C1COc2ccccc2O1 (configuration not stated)	i	8.9µM	?	i	i
Nc1ncnc2c1ncn2[C@@H]1O[C@H](C(=O)Nc2ccc(Oc3ccccc3)nc2)[C@@H](O)[C@H]1O	i	i	i	i	nt
Cc1ccc(C2OC34CCCCCC3C(C#N)(C(=N)O4)C2(C#N)C#N)cc1 (configuration not stated)	i	i	1.3µM	i	i
COc1ccccc1OCc1ccc(C(=O)N2CCCCC2)o1	i	i	i	i	i
Cc1nc2ccccc2c(C)c1C(=O)c1ccccc1	i	i	14µM	i	i
O=C(Cc1ccc(Cl)cc1Cl)OCC(=O)c1ccc[nH]1	i	i	17.8µM	i	i
COc1ccc(CNC(=O)C2=C(C)C(=O)OC23CCC(C)CC3)cc1 (configuration not stated)	i	i	16µM	i	i
SMILES	aSyn yeast inh	Abeta rescue	TDP43 rescue	FUS suppressor	TSG101-PTAP inh
Cc1cc(Sc2ncnc(N)c2[N+](=O)[O-])ncn1	i	i	22µM	i	i
COc1ccc(/C=C/C(=O)OCC(=O)c2cc(C)ccc2C)cc1	i	i	i	i	nt
Cc1ccc(-n2c(N)c(C(=O)N3CCCCC3)sc2=S)cc1	i	i	11µM	i	i
CC(C)(C)Cc1c(-c2ccc(Cl)cc2)nc2ccc(Br)cn12	i	i	35µM	i	nt
CCN(CC)c1ccc(/C=N/NC(=O)Cc2nnc(NC(=O)Nc3ccccc3)s2)cc1	i	i	i	18µM	i
CC(=O)NC(c1ccccc1)c1nc(-c2cccs2)cs1 (configuration not stated)	i	i	16µM	i	nt
CCOC(=O)c1ccc(NC(=O)CCCc2nc(-c3ccccc3Cl)no2)cc1	nt	i	?	i	nt
Cc1ccc(CSCCC(=O)NCc2ccc(F)cc2Cl)cc1	nt	i	22µM	i	nt
CCOC(=O)c1ccc(S(=O)(=O)NCC(c2ccc(N(C)C)cc2)c2c[nH]c3ccccc23)cc1 (configuration not stated)	i	i	3.2µM	?	i
CC(C)NC(=O)COC(=O)c1cncc(Br)c1	i	i	i	i	i
CCc1ccc(NC(=O)C(=O)NCC(c2cccnc2)N2CCN(c3ccc(F)cc3)CC2)cc1 (configuration not stated)	nt	i	i	i	nt
COc1ccccc1-c1nnc2sc(COc3ccc(F)cc3)nn12	i	i	11µM	?	i
Cn1ncc2c(N3CCN(c4ccccc4F)CC3)ncnc21	i	i	13µM	i	i
CSCCC(=O)Nc1nc(-c2ccccn2)cs1	i	i	i	i	i
COc1ccc(-n2ncc3c2CC(C)(C)CC3NC(=O)c2oc(C)cc2C)cc1 (configuration not stated)	i	i	i	i	i
COc1ccc(C)cc1N(C)C(=O)c1sc2nc3n(c(=O)c2c1C)CCCCC3	nt	i	i	i	nt
COc1ccc(C(O)c2nc(-c3cccc(O)c3)cs2)cc1 (configuration not stated)	?	?	20µM	i	nt
O=C(NC1CCCC1)C(C1CC1)n1c(-c2ccccn2)nc2ccccc21 (configuration not stated)	i	i	i	i	nt
c1ccc(-c2nc(NC3CC3)nc(-n3ccnc3)n2)cc1	i	i	5µM	i	i
CC(C)(C)NC(=S)NC(=O)C12CCC3CC(CC(C3)C1)C2	i	6.3µM	i	i	i
Cc1ccc(N=c2c([N+](=O)[O-])nn(-c3ccccc3)n2O)c(C)c1	i	i	i	i	i
C#Cc1ccc(NC(=O)C2(C)CCN2C(=O)Cc2ccc(C(C)(C)C)cc2)cc1 (configuration not stated)	i	i	i	i	nt
O=C(Cc1ccccc1)N(Cc1cccnc1)c1nc2c(F)cccc2s1	nt	i	?	i	nt
Cc1ccc(-c2nc3ccc(Cl)cn3c2Cc2cccc(Cl)c2)cc1	i	i	20µM	?	nt
O=C(N/N=C/c1cc([N+](=O)[O-])ccc1O)Nc1ccccc1	i	i	i[9.22 µM]	i	i
SMILES	aSyn yeast inh	Abeta rescue	TDP43 rescue	FUS suppressor	TSG101-PTAP inh
CCNC(=O)C1CCCN(C(=O)c2cccc(C(F)(F)F)c2)CC1 (configuration not stated)	i	i	i	i	nt
CCN(C(=O)COC(=O)c1c(C)nn(-c2ccccc2)c1C)C1CCS(=O)(=O)C1 (configuration not stated)	i	i	i[9.22 µM]	i	i
O=C(NC1CCCCN(Cc2ccc(Cl)cc2)C1=O)c1ccccc1-c1ccc(Cl)c(Cl)c1 (configuration not stated)	nt	nt	nt	i	nt
COc1cccc(-c2nn3c(-c4ccccn4)nnc3s2)c1	i	i	16µM	i	i
Cc1ccccc1NC(=O)c1cnn(-c2ccccc2)c1C	i	i	12.6µM	i	i
COc1cc(NC(=O)c2nc(-c3ccncc3)no2)cc(OC)c1OC	nt	i	i	i	nt

Screening data: PubChem, National Center for Advancing Translational Sciences (NCATS)
